Rows were chosen to be rich in hits. Some 2.9% of all compounds tested hit in one or more screens of this group.
CF NFkB inh = inhibitors of PAF-induced NF-kB signaling, primary screen, cell-based, GFP fluorescence, uHTS | KKLEB NF-kB-GFP reporter, GFP fluorescence overnight | AID 588850, 2011 | inhibition, % at 5 µM | 0.86% of 360,000 active;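 active means at least 50% inhibition at 5 µM, scaled per plate between neutral and stimulator controls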;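 further: PAF is a Pseudomonas aeruginosa culture filtrate used as stimulus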
Shn3 inh set2 = reduction of Shn3 3'UTR firefly luciferase signal, primary screen, Schnurri-3 inhibitor project, cell-based, Clone20 osteoblasts, set 2; Clone20 osteoblast Shn3 3'UTR firefly luciferase, 24 h; 0.52% of 360,000 active; AID 588674, 2011; inhibition, % at 12.5 µM;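 active means mean inhibition of at least 75% with every replicate also reaching 75%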
Peg3 promoter = Peg3 promoter-driven luciferase inhibitors, primary screen, cell-based, HeLa, luciferase luminescence | HeLa PEG-Prom luciferase reporter, overnight | inhibition, % at 20 µM | 1.7% of 360,000 active | AID 588405, 2011;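 active means inhibition of at least 50% at 20 µM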
MITF TRPM1 inh = inhibitors of MITF-dependent TRPM1 promoter reporter, primary screen, cell-based, SK-MEL-5, single point, luciferase | inhibition, % at 12.5 µM | SK-MEL-5 TRPM1 promoter luciferase, 24 h | AID 488899, 2010 | 0.83% of 330,000 active;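 active means mean inhibition across replicates of 60% or more, whatever share of single replicates reaches that level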
EBV LMP1 NFkB = EBV LMP1-driven NF-kappaB luciferase reporter inhibitors, primary screen, cell-based, luminescence, single point; LMP1-induced NF-kappaB luciferase reporter cells; inhibition, % at 12.5 µM; 0.69% of 350,000 active; AID 504558, 2011; in the data active means inhibition above about 41%
KKLEB tox = cytotoxicity in KKLEB CF airway cells, primary screen, cytotoxicity control for CF NF-kB inhibitor project, cell-based, uHTS, fluorescence assay plates. KKLEB CF airway cells viability, ATPlite luminescence, overnight; hits give low values; cells stimulated with P. aeruginosa culture filtrate. 0.36% of 360,000 active. activity change (cytotoxicity), % at 5 µM;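 active means corrected activity change at or below -50% at 5 µM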
Large screens that a line does not name were inactive; ! = not confirmed by another sample.

CCCNC(=O)C1(C)CCCN(Cc2ccc(Cl)cc2)C1 (stereo not drawn)	none (no result: MITF TRPM1 inh, EBV LMP1 NFkB)
COc1ccccc1N1C(=O)C=C(Sc2nc(C)cc(C)n2)C1=O	Peg3 promoter 87 (no result: MITF TRPM1 inh, EBV LMP1 NFkB)
O=C(CSc1nc2ccccc2c(=O)n1-c1ccc(SC(F)F)cc1)Nc1ccc(N2CCOCC2)cc1	CF NFkB inh 65.7, KKLEB tox -65.6
Cc1ccc(F)cc1C(=O)N1CCCCC1c1cc(C(=O)NC(C)C)no1 (stereo not drawn)	none (no result: MITF TRPM1 inh, EBV LMP1 NFkB)
CCCCCOC(=O)c1c(N)n(CCOC)c2nc3ccccc3nc12	MITF TRPM1 inh 61
COc1ccccc1C=NN=C(N)C(N)=NN=Cc1ccccc1OC	none
O=C(NCCc1ccccc1)Nc1nnc([C@@H]2C[C@H](O)[C@@H](CO)O2)s1	none (no result: MITF TRPM1 inh, EBV LMP1 NFkB)
COc1cc(Cl)cc(/C=N\NC(=O)c2ccc3c(c2)OCO3)c1O	Shn3 inh set2 88 (no result: MITF TRPM1 inh)
CCCCC(CC)CN1CN(CC(CC)CCCC)CC(C)(N)C1 (stereo not drawn)	Peg3 promoter 103
O=C(NNC(=S)Nc1ccc(Cl)c(Cl)c1)c1ccccn1	Shn3 inh set2 92, EBV LMP1 NFkB 62
CCN(CC)c1ccc2c(Cl)c(Br)c(=O)oc2c1	Shn3 inh set2 98, Peg3 promoter 104
O=C(CCl)c1ccc(Cc2ncc(C(F)(F)F)cc2Cl)s1	Peg3 promoter 60.9
CC1=NN(c2nc3ccccc3[nH]2)C(=O)C1Cc1ccccc1 (stereo not drawn)	CF NFkB inh 51, KKLEB tox -52 (no result: MITF TRPM1 inh, EBV LMP1 NFkB)
COc1cc(/C=N/NC(=O)c2ccc(CN3c4cccc5cccc(c45)S3(=O)=O)cc2)cc(OC)c1O	CF NFkB inh 69.1, Peg3 promoter 56.8, KKLEB tox -79.9
CCCS(=O)(=O)NC(=O)C1(C)CCCN(C(=O)c2cc(F)cc(F)c2)C1 (stereo not drawn)	none (no result: MITF TRPM1 inh, EBV LMP1 NFkB)
CC(Cl)=CCn1c(NCCc2ccccc2)nc2c1c(=O)n(C)c(=O)n2C	Shn3 inh set2 91.7 (no result: MITF TRPM1 inh, EBV LMP1 NFkB)
C[C@H]1CN(CCc2ccccc2)C(=O)[C@@H]1CC(=O)Nc1ccccc1	none (no result: MITF TRPM1 inh)
Cn1nc(-c2ccccn2)nc2c(=O)n(C)c(=O)nc1-2	CF NFkB inh 100, Shn3 inh set2 98, Peg3 promoter 105, MITF TRPM1 inh 104, KKLEB tox -99
COc1ccc(-c2nc(N/N=C(\C)c3ccc(O)cc3)c3ccccc3n2)cc1	CF NFkB inh 56
COc1ccc(-c2c(-c3cc(OC)cc(OC)c3)n(C)c3ccc(-c4cnc(N)nc4)cc23)cc1	none
CC(=O)Nc1sc2c(c1-c1nc3ccccc3s1)CN(C(C)C)CC2	Peg3 promoter 98.3, MITF TRPM1 inh 64.2
O=C(NCCc1ccc(Cl)cc1)C1CCC(CNc2nc(=S)[nH]c3ccccc23)CC1 (stereo not drawn)	MITF TRPM1 inh 76
Cc1ccc2cc(NC(=O)C3(C)CCN3C(C)C)ccc2n1 (stereo not drawn)	none (no result: MITF TRPM1 inh, EBV LMP1 NFkB)
CC(=O)OCC(=O)[C@@]1(O)CC[C@H]2[C@@H]3CCC4=CC(=O)CC[C@]4(C)[C@H]3C(=O)C[C@@]21C	Shn3 inh set2 88.3
CC(=O)OCC(=O)[C@@]1(O)CC[C@H]2[C@@H]3CCC4=CC(=O)CC[C@]4(C)[C@H]3[C@@H](O)C[C@@]21C	CF NFkB inh 64.4, EBV LMP1 NFkB 86.1!
CC(=O)Oc1ccc(Cn2c(C)c(C(=O)NCCC#N)sc2=O)cc1	none (no result: MITF TRPM1 inh, EBV LMP1 NFkB)
Cc1ccccc1Nc1ccc(S(=O)(=O)N2CCOCC2)cc1[N+](=O)[O-]	Peg3 promoter 59
NC(Cc1ccc(Cl)cc1)c1csc(Nc2ccc(C(=O)NCCCO)cn2)n1 (stereo not drawn)	none (no result: MITF TRPM1 inh, EBV LMP1 NFkB)
Cc1ccc2c(=O)n3c(nc2c1)C(Cc1ccc(O)cc1)NC(=O)c1cc2ccccc2cc1-3 (stereo not drawn)	Peg3 promoter 62 (no result: MITF TRPM1 inh)
O=C(Nc1c(Cl)cc2c(c1Cl)Cc1cc([N+](=O)[O-])ccc1-2)C(Cl)Cl	Shn3 inh set2 95
CN(C(=O)COC(=O)Cc1ccc(Br)cc1)c1c(N)n(Cc2ccccc2)c(=O)[nH]c1=O	none (no result: MITF TRPM1 inh)
OCC[C@H]1C[C@@H](O)[C@H](O)[C@@]2(Cc3ccccc3O2)O1	none
CCc1nc2ccc(C(=O)NCCOc3ccc(OC)cc3)cn2c1N(CC)CCN(C)C	none (no result: MITF TRPM1 inh, EBV LMP1 NFkB)
CCN1CCN(CCCNC(=O)c2ccc3c(c2)NC(=O)/C(=C\c2cccc(C)c2)S3)CC1	Peg3 promoter 107, MITF TRPM1 inh 102
CCC(CC)C(=O)OCC(=O)C1(O)CCC2C3CCC4=CC(=O)CCC4(C)C3C(O)CC21C (stereo not drawn)	CF NFkB inh 63.7
COc1ccc(C(C)=O)cc1COc1cccnc1[N+](=O)[O-]	none
COc1ccc(C2NN=C(c3c[nH]c4ccccc34)C2O)cc1 (stereo not drawn)	none
COc1ccc(S(=O)(=O)Nc2ccc3c(c2)C(=O)N([C@H](C)CO)C[C@H](C)[C@@H](CN(C)Cc2ccncc2)OCCCC[C@@H](C)O3)cc1	none (no result: MITF TRPM1 inh)
CN1CCCN=C1COC(=O)C(O)(c1ccccc1)C1CCCCC1 (stereo not drawn)	KKLEB tox -63.7
COc1ccc([C@H]2C[C@@H](O)[C@H](n3cc(COC(=O)c4ccccc4)nn3)CN2CC2CCCCC2)cc1	Peg3 promoter 52.2 (no result: MITF TRPM1 inh)
N#C/C(=C/c1cn(-c2ccccc2)nc1-c1cccc(S(=O)(=O)N2CCCC2)c1)C(=O)NCc1ccco1	none
Cc1cccc(C(=O)OCC(=O)NCc2ccc(Cl)cc2)c1	none (no result: MITF TRPM1 inh)
O=C(O)CNc1nc(NCc2ccc(Cl)cc2)ccc1[N+](=O)[O-]	none (no result: MITF TRPM1 inh)
CN(C)CCNS(=O)(=O)c1ccc(N2CCN(c3ccc(F)cc3)CC2)c([N+](=O)[O-])c1	Peg3 promoter 63
COc1ccc2[nH]c(C)c(CCNC(=S)Nc3cc(C)ccc3C)c2c1	none
O=C(N/N=C(\c1ccccc1)c1cccnc1)c1ccc(O)cc1	none
CN1CCN(C(=O)CCn2c(=S)[nH]c3ccccc3c2=O)CC1	none (no result: MITF TRPM1 inh)
CN(C)c1ccc(C(=S)Nc2ccccc2)cc1	none
CCOc1ccc(NC(=O)C2CCCN(S(=O)(=O)c3ccc4c(c3)C(C)(C)C(=O)N4C)C2)cc1 (stereo not drawn)	none (no result: MITF TRPM1 inh, EBV LMP1 NFkB)
O=C1NCCc2onc(-c3ccc(Br)cc3)c21	none (no result: MITF TRPM1 inh, EBV LMP1 NFkB)
COc1ccc(CC(N)c2csc(NC(=O)c3cc(C(C)(C)C)oc3C)n2)cc1 (stereo not drawn)	Peg3 promoter 99 (no result: MITF TRPM1 inh, EBV LMP1 NFkB)
COC(=O)c1ccc2cc(C)cc(C)c2n1	none (no result: MITF TRPM1 inh, EBV LMP1 NFkB)
CCOC(=O)C1CCN(S(=O)(=O)Cc2ccccc2)C1=O (stereo not drawn)	EBV LMP1 NFkB 42.8
CCN1/C(=C/c2ccc3cccc(C)c3[n+]2CC)Sc2ccccc21	Peg3 promoter 56, MITF TRPM1 inh 72
CC(=O)N1C[C@H]2CON(C)[C@H]2C[C@H]1c1ccc(-c2cccnc2)cc1	none (no result: MITF TRPM1 inh)
Cc1nnc(Cc2ccccc2)c2n[nH]c(C)c12	none (no result: MITF TRPM1 inh)

Screening results: PubChem, several laboratories
